Screening results as filed in PubChem.
Sampled rows, rich in hits. Any-hit rate of the full collection: about 6.9%.
L3MBTL1 block = qHTS Assay for the Inhibitors of L3MBTL1 | Potency, µM (highest dose often 57.1 µM), without a hit: at the highest dose activity, negative = inhibition, usual class: inhibitors | Lethal(3)malignant brain tumor-like protein 1 (Homo sapiens), Q9Y468 | 230,000 compounds, 0.66% hits | AlphaScreen L3MBTL1–H3K9me1 peptide binding | AID 485360, 2010; further: on the % scale 0 is the no-effect control and ±100 the full control effect; nearly all actives have a fitted effect of over 60% in size
Target sequence (Q9Y468 whole entry, looked up): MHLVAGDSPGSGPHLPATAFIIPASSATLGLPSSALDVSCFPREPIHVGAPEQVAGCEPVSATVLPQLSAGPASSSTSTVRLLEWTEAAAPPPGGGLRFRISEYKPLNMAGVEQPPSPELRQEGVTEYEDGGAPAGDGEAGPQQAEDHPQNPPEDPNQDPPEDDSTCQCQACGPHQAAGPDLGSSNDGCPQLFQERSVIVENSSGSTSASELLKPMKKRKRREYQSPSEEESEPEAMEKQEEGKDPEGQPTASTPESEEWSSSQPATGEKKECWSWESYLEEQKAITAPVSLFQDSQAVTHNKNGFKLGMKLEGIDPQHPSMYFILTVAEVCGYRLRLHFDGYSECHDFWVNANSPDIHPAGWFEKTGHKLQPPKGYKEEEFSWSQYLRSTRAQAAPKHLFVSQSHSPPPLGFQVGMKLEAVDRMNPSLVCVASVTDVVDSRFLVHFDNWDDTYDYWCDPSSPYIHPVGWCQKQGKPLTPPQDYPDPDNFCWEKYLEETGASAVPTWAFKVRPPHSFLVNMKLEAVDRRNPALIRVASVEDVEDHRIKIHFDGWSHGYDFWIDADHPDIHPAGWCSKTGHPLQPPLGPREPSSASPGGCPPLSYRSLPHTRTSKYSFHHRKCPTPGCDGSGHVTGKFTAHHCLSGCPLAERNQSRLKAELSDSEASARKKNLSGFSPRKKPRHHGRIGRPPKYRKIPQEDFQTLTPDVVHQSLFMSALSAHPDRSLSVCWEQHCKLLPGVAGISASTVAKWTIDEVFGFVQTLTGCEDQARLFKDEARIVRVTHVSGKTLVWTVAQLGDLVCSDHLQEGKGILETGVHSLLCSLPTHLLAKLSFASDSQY
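First, the protein-peptide complex forms for 30 min at room temperature (L3MBTL1 50 nM, biotinylated H3K9me1 peptide 75 nM). Next, compounds are pin-transferred and incubated 30 min. Finally, AlphaScreen beads are added and read after 30 min.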
JMJD2A Tudor inh = qHTS Assay for Inhibitors of JMJD2A-Tudor Domain. AlphaScreen JMJD2A-Tudor / H3K4me3 peptide binding. 390,000 compounds, 4.4% hits. AID 504339, 2011. Potency, µM (titrated, usually from 114 µM), inactives show at the top dose activity change, negative = inhibition, actives largely listed as inhibitors; further: on the % scale 0 is the no-effect control and ±100 the full control effect; nearly all actives have a fitted effect of over 50% in size
VDR inh = Inhibitors of the vitamin D receptor (VDR): qHTS; Vitamin D3 receptor (Homo sapiens), P11473; VDR-SRC2-3 peptide fluorescence polarization, 2 h; Potency, µM, inactives show max response, negative = inhibition, usual class: inhibitors; 400,000 compounds, 0.93% hits; AID 504847, 2011; further: on the % scale 0 is the no-effect control and ±100 the full control effect
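Fluorescence polarization assay of small-molecule disruption of VDR binding to coregulator peptide SRC2-3. Compounds and controls pin-transferred, then read after 2 h incubation at ambient room temperature.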
PLK1 PBD block = qHTS for Inhibitors of PLK1-PDB (polo-like kinase 1 - polo-box domain): Primary Screen; Serine/threonine-protein kinase PLK1 (Homo sapiens), P53350; Plk1 PBD binding of FITC phosphopeptide, fluorescence polarization; Potency, µM, without a hit: max response, negative = inhibition, actives largely listed as inhibitors; 360,000 compounds, 2.8% hits; AID 720504, 2013; further: series mostly up to about 57 µM; on the % scale 0 is the no-effect control and ±100 the full control effect; nearly all actives have a fitted effect of over 65% in size
BAZ2B block = qHTS Assay for Inhibitors of BAZ2B | Potency, µM (series often up to 114 µM), for inactives: at the highest dose activity change, negative = inhibition, actives largely listed as inhibitors | 360,000 compounds, 4.4% hits | AlphaScreen BAZ2B-H3K14Ac peptide displacement | Bromodomain adjacent to zinc finger domain protein 2B (Homo sapiens), Q9UIF8; further: on the % scale 0 is the no-effect control and ±100 the full control effect; nearly all actives have a fitted effect of over 60% in size
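BAZ2B 50 nM plus b-H3(5-23)K14Ac 50 nM, PBS pH 7.4/0.01% Tween-20, 30 min RT; compound added (max 110 uM), 30 min RT; streptavidin donor/Ni-chelate acceptor beads 10 ug/mL final, 20 min dark; AlphaScreen read.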
HP1b chromo inh = HTS for Inhibitors of HP1-beta Chromodomain Interactions with Methylated Histone Tails. Chromobox protein homolog 1 (Homo sapiens), P83916. AlphaScreen HP1-beta / biotin-H3K9me3 peptide binding. Potency, µM (top dose mostly 114 µM), for inactives: at the top dose activity change, negative = inhibition, actives largely listed as inhibitors. 390,000 compounds, 0.56% hits; further: nearly all actives have a fitted effect of over 70% in size
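AlphaScreen: HP1-beta (50 nM) preformed 30 min with biotin-H3(1-18)K9me3 peptide (50 nM) in PBS pH 7.4, 0.01% Tween-20. Compound added for 30 min at RT, then streptavidin donor/nickel chelate acceptor beads (10 ug/mL) for 30 min.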
Numbers without * were called inactive; [ ] = remark or other dose. The call rests on the fitted dose curve; in most records, active means well fitted curve in the direction sought with a large enough effect; inconclusive means small, poorly fitted or top-dose-only effect, or another doubt; inactive means no such curve, though single readings can be large; an effect the other way counts as inactive or inconclusive. Potency means the concentration at half of the fitted maximal effect.

Screening Cc1cccc(C(=O)N(Cc2ccc(C)o2)C2CCS(=O)(=O)C2)c1 (centres undefined) returned JMJD2A Tudor inh -17%, VDR inh -4%, PLK1 PBD block 4%, BAZ2B block -15% and HP1b chromo inh 26%.
For C=CCc1cccc2cc(C(=O)Nc3ccc(F)cc3)c(=O)oc12 the results were L3MBTL1 block -2%, JMJD2A Tudor inh -20%, VDR inh -5%, PLK1 PBD block -12%, BAZ2B block -10% and HP1b chromo inh 9%.
Screening Cc1ccc(NS(=O)(=O)c2cnc(N)nc2)c(C)c1 returned JMJD2A Tudor inh -14%, VDR inh 3%, BAZ2B block 0% and HP1b chromo inh 9%[57 µM].
`Brc1ccc(CNc2cc3c(cc2Br)OCCO3)cc1` gave L3MBTL1 block inconclusive, JMJD2A Tudor inh inconclusive, VDR inh -11%, PLK1 PBD block -4%, BAZ2B block 32µM* and HP1b chromo inh inconclusive.
For CNc1ccc2c3c(cccc13)C(=O)N(C)C2=O the results were JMJD2A Tudor inh 18%, VDR inh 15%, PLK1 PBD block 3µM*, BAZ2B block 11% and HP1b chromo inh 63%.
COCCn1c(-c2ccc(OC)cc2)c(-c2ccc(OC)cc2)oc1=O was read as JMJD2A Tudor inh -14%, VDR inh 7%, PLK1 PBD block 1%, BAZ2B block 35µM* and HP1b chromo inh -12%.
CCOc1cc(CNc2ccc3c(c2)OCCO3)cc(Br)c1OCC(N)=O was read as L3MBTL1 block -18%, JMJD2A Tudor inh 50µM*, VDR inh -4%, PLK1 PBD block -7%, BAZ2B block 45µM* and HP1b chromo inh -39%.
Screening O=C(COc1ccc(F)cc1Cl)Nc1nc(-c2ccccn2)cs1 returned L3MBTL1 block -9% and BAZ2B block 10%.
Screening Cc1cc(=O)nc2c3ccccc3n(CC(=O)NCCCN3CCOCC3)n12 returned JMJD2A Tudor inh inconclusive, VDR inh inconclusive, PLK1 PBD block 19µM*, BAZ2B block -2% and HP1b chromo inh 1%.
`COc1cccc(CN2CCN(C(=O)c3cccc4ccccc34)CC2)c1OC` gave JMJD2A Tudor inh 4µM*, VDR inh -9%, PLK1 PBD block 0%, BAZ2B block 56µM* and HP1b chromo inh 20µM*.
`CCOc1ccccc1NC1=C(OC)C(=O)C(Nc2ccccc2OCC)=C(OC)C1=O` gave JMJD2A Tudor inh 7.1µM*, VDR inh 6%, PLK1 PBD block 0% and HP1b chromo inh 8.9µM*.
Cc1ccc(-n2nc(C)c3c2NC2=C(C(=O)CC(C)(C)C2)C3c2ccccc2OCC(=O)O)cc1 (centres undefined) was read as L3MBTL1 block -11%, JMJD2A Tudor inh 56µM*, VDR inh -27%, PLK1 PBD block 27µM* and HP1b chromo inh -6%.
Screening CC(C)(C)S(=O)(=O)c1cnc(-c2ccccn2)nc1N returned L3MBTL1 block -19%, JMJD2A Tudor inh inconclusive, VDR inh 6%, PLK1 PBD block -20%, BAZ2B block 79µM* and HP1b chromo inh 17%.
For COc1cc(CN2CCN(S(=O)(=O)c3ccccc3)CC2)cc(OC)c1O the results were JMJD2A Tudor inh 8%, VDR inh -15%, BAZ2B block -1% and HP1b chromo inh 32%.
Screening COC(=O)CCC(=O)OC1(C)C(=O)C=C2C=C(c3ccsc3)OC=C2C1=O (centres undefined) returned JMJD2A Tudor inh 50µM*, VDR inh -19%, PLK1 PBD block inconclusive and HP1b chromo inh inconclusive.
Cc1ccc(CNC(=O)CN(c2cccc(C)c2C)S(=O)(=O)c2ccccc2)cc1 was read as JMJD2A Tudor inh -2%, VDR inh -2%, BAZ2B block 1% and HP1b chromo inh 23%.
OCC1OC(n2cnc3c(=S)nc[nH]c32)CC1O (centres undefined) was read as JMJD2A Tudor inh 2.8µM*, VDR inh -14%, PLK1 PBD block 3% and HP1b chromo inh inconclusive.
For Cc1ccc(C(=O)COc2cc(C)nc3nncn23)cc1 the results were L3MBTL1 block -5%, JMJD2A Tudor inh -3%, VDR inh -8%, PLK1 PBD block 2%, BAZ2B block 0% and HP1b chromo inh 43%.
Screening C=CCC(C)(NCc1ccccc1)c1ccc(C)cc1 (centres undefined) returned L3MBTL1 block 27%, JMJD2A Tudor inh 28%, VDR inh 7%, PLK1 PBD block 8%, BAZ2B block -2% and HP1b chromo inh 109%.
For COCCCN1C(=O)c2ccc(C(=O)NCCc3ccccc3)cc2C1=O the results were JMJD2A Tudor inh -14%, VDR inh -2%, PLK1 PBD block 0%, BAZ2B block 1% and HP1b chromo inh 13%.
For COc1cc(CNCc2ccccn2)ccc1OCc1ccc(Cl)cc1 the results were L3MBTL1 block -29%, JMJD2A Tudor inh 25µM*, VDR inh 2%, PLK1 PBD block 4%, BAZ2B block inconclusive and HP1b chromo inh 18%.
Oc1ccc(-c2nc3ccccn3c2Nc2ccc3c(c2)OCCO3)cc1 was read as JMJD2A Tudor inh 50µM*, VDR inh 16%, BAZ2B block 40µM* and HP1b chromo inh -37%.
For Cc1cc2c(s1)c1cnn(Cc3ccc(OC(F)F)cc3)c(=O)c1n2C the results were JMJD2A Tudor inh 5%.
For COc1ccc(Br)cc1Cn1nnc(C(=O)Nc2ccc(C)cc2C)c1N the results were JMJD2A Tudor inh 8%, VDR inh 0%, BAZ2B block -5% and HP1b chromo inh 34%.
